Assay results: PubChem BioAssay (NCI)
The panel holds about 83,000 compounds, 20% with a hit somewhere; the sample as a whole holds those more often.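 Each cell line was grown in a 96-well plate and treated with one concentration of compound for 48 hours. Values below 10 were considered active.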 A number with no mark means an inactive call. The source made the active and inactive calls.

These compounds were tested on SK-MEL-28 melanoma (assay: NCI-60 one-dose screen, 48 h (100 = growth as untreated, 0 = no growth, -100 = all killed)). Conditions: 10 µM unless noted.

Row | SMILES | growth
1 | N#Cc1c(NC(=O)c2ccc([N+](=O)[O-])o2)[n+]([O-])c2cc(F)c(F)cc2[n+]1[O-] | 99.7%
2 | CC(C)(C)OC(=O)N1C/C(=C\c2cccs2)C(=O)/C(=C/c2cccs2)C1 | 106%
3 | CC(Cc1nnc(SCC(=O)Nc2ccc(I)cc2)n1N)c1ccccc1 (stereo not drawn) | 133%
4 | COC(=O)CC/C(C)=N\Nc1ccc([N+](=O)[O-])cc1 | 96%
5 | COc1ccccc1OCC(=O)Nc1sc2c(c1C(N)=O)CCC2 | 101%
6 | CC(=O)N1Cc2ccccc2C(C)Cc2cc(Cl)ccc21 (stereo not drawn) | 112%
7 | COc1ccc(/C(=N/O)c2cc(OC)c(OC)c(OC)c2)c(OC)c1N | 59.2%
8 | CC(C)CCC[C@@H](C)[C@H]1CC[C@H]2[C@@H]3CC[C@H]4C/C(=N/O)CC[C@]4(C)[C@H]3CC[C@]12C | 116%
9 | C/C(=N\NC(=O)CC#N)c1cc2cc(Cl)ccc2o1 | 110%
10 | CCC#CC[C@H]1C/C=C2/C(=O)C=C[C@@H]2C/C=C\CCCC(=O)O1 | 1.63% (active)
11 | Cc1cc(C(=O)O)c(N)c(C)n1 | 117%
12 | CCCCCCOc1ccc(C2(Cl)c3ccccc3N(C)c3ccccc32)cc1 | 24.5%
13 | CC(C)N(Cc1ccc(CN(C(=O)CCl)C(C)C)cc1)C(=O)CCl | 33.1%
14 | COc1cc(-n2nc(C(=O)Nc3ccc(C(=O)O)cc3)nc2-c2ccccc2)cc(OC)c1OC | 115%
15 | NC(=O)NNC(=O)c1ccccc1 | 117%
16 | CC1Cc2c(N(C)C)ncnc2N(C)c2ccc(O)cc21 (stereo not drawn) | 98.6%
17 | O=S(=O)(NCCCNc1cc(-c2cn(-c3ccccc3)nc2-c2cccc(O)c2)ccn1)c1ccc(C(F)(F)F)cc1 | 21.7%
18 | Cc1ccc(S(=O)(=O)N2CCC(C(=O)Nc3ccc(F)cc3F)CC2)cc1 | 122%
19 | COc1ccc2c(c1)NC(=O)CN2c1nc(NC2CC2)nc2ccccc12 | 54.7%

Row | SMILES | growth
20 | C=C1C(=O)O[C@H]2[C@H]1CC/C(COC(=O)NCCc1cccc(OC)c1)=C\CC[C@@]1(C)O[C@@H]21 | 46.7%
21 | COc1cc(-c2csc(NC(=O)c3cc(C(F)(F)F)cc(C(F)(F)F)c3)n2)cc(OC)c1OC | 40.8%
22 | Clc1nc(Cl)c2ncn(C/C=C/Cn3cnc4c(Cl)nc(Cl)nc43)c2n1 | 98.8%
23 | Cc1ccc2c(c1)C(C)Cc1c(ncnc1-n1cnc3ccccc31)N2C (stereo not drawn) | 61.8%
24 | CCN(CC)S(=O)(=O)c1ccc2[nH]c(=O)cc(C(=O)Nc3ccc(OC)cc3OC)c2c1 | 123%
25 | COC(=O)CCCCCN=Cc1c(O)c(O)c(C(C)C)c2cc(C)c(-c3c(C)cc4c(C(C)C)c(O)c(O)c(C=NCCCCCC(=O)OC)c4c3O)c(O)c12 | 33%
26 | CCC(=O)Oc1ccc2c(c1)CC[C@@H]1[C@@H]2CC[C@]2(C)C[C@H](OC(=O)CC)C[C@@H]12 | 73.7%
27 | C=C1C(=O)O[C@H]2[C@H]1CC/C(COC(=O)NCc1cc(OC)cc(OC)c1)=C\CC[C@@]1(C)O[C@@H]21 | -20.2% (active)
28 | O=C(Nc1ccc(I)cc1)c1cc([N+](=O)[O-])ccc1O | 16.4%
29 | O=C(CNC(=O)c1cccc2ccccc12)Nc1ccccc1Oc1ccccc1 | 57.8%
30 | O=C(/C=C/CN1CCOCC1)Nc1cc2c(Nc3ccc(F)c(Cl)c3F)ncnc2cc1OCCOC(F)F | 77.5%
31 | O=C(NCCc1c[nH]c2ccccc12)C1Cc2ccccc2CN1C(=O)c1ccco1 (stereo not drawn) | 116%
32 | Nc1cc2c(cc1N)-c1cc(N)c(N)cc1C2 | 115%
33 | COc1ccc(/C(=N\O)c2cc(OC)c(OC)c(OC)c2)c(OC)c1N | 59.3%
34 | CCC(c1ccc(OC)cc1)C(CC)c1ccc(O)c(CN2CCCC2)c1 (stereo not drawn) | -50.9% (active)
35 | CC(C)(C)c1cc(-c2nc3ccc(N4CCN(CCO)CC4)cc3[nH]2)cc(C(C)(C)C)c1O | 61.2%
36 | OCc1c(-c2ccccc2)nc2sccn12 | 122%
37 | O=C(OCCCCOC(=O)n1cnc2ccccc21)n1cnc2ccccc21 | 108%
38 | OC1CC2c3ccccc3C1c1ccccc12 (stereo not drawn) | 112%
